# Results from publication PMC7862700, “An all-to-all approach to the identification of sequence-specific readers for epigenetic DNA modifications on cytosine”.
# Legend:
# Assay in all cases: DAPPL (digital affinity profiling via proximity ligation, sequencing); 10 mM Tris-HCl pH 7.5, 50 mM NaCl, 1 mM DTT, 4% glycerol, room temperature, 30 min; GST-TFs on glutathione beads, 16-mer random dsDNA library, 0.1% formaldehyde crosslink after washing; high values mean tight binding
# [1] = target: T1, FLI1 (Homo sapiens, UniProt Q01543 1-452); conditions: protein: recombinant; tags: N-terminal GST; dsDNA, one strand shown
# T1 sequence: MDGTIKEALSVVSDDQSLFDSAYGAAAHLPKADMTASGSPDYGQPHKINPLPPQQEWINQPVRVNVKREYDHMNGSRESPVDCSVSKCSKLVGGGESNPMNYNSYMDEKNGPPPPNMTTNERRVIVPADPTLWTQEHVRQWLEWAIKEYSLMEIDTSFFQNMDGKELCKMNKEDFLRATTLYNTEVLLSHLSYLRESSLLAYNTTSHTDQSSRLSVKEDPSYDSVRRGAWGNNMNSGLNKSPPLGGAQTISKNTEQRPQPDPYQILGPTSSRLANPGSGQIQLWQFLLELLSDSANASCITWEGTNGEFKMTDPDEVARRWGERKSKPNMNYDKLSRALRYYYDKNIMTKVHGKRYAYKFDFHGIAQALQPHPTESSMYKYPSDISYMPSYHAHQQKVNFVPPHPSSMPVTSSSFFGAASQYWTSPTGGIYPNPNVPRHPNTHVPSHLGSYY
# How it was run: (§1)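 Binding signal is given per hexamer as its read frequency for a factor divided by its frequency in the tag-only sample. GST-fused human transcription factors were expressed in yeast, captured on glutathione beads, barcoded with DNA and pooled with that sample, then incubated with 200 nmole of a 16-mer random double-stranded DNA library in Tris/NaCl/DTT/glycerol buffer for 30 min at room temperature. The pools were then washed, crosslinked, proximity-ligated, amplified by PCR and sequenced on an Illumina NextSeq500.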
# [2] = target: T2, ELK1 (Homo sapiens, UniProt P19419 1-428); conditions: protein: recombinant; tags: N-terminal GST; dsDNA, one strand shown
# T2 sequence: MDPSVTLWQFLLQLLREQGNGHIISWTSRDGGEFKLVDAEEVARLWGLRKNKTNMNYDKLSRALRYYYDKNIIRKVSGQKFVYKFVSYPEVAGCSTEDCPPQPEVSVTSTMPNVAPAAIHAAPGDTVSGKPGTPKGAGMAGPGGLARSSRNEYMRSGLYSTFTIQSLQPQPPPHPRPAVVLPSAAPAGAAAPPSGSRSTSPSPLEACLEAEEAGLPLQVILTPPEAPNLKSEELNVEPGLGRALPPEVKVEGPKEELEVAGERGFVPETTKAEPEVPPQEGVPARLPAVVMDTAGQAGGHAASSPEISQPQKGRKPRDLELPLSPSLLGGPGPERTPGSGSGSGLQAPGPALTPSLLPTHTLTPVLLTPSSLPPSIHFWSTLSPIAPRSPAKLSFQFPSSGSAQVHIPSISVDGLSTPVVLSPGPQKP
# How it was run: as §1
# [3] = target: T3, GABPA (Homo sapiens, UniProt Q06546 1-454); conditions: protein: recombinant; tags: N-terminal GST; dsDNA, one strand shown
# T3 sequence: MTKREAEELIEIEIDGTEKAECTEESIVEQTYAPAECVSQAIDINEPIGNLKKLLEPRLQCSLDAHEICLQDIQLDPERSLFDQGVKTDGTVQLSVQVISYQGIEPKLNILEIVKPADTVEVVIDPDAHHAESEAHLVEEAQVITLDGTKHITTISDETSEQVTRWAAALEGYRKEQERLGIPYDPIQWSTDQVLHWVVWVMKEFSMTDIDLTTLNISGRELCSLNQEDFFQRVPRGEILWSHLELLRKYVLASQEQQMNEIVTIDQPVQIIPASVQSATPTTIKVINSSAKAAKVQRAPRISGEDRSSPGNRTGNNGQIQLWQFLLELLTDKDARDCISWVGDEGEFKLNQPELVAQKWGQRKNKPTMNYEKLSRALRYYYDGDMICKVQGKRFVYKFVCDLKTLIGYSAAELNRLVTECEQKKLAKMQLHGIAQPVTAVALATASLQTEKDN
# How it was run: as §1
# [4] = target: T4, ERG (Homo sapiens, UniProt P11308 1-479); conditions: protein: recombinant; tags: N-terminal GST; dsDNA, one strand shown
# T4 sequence: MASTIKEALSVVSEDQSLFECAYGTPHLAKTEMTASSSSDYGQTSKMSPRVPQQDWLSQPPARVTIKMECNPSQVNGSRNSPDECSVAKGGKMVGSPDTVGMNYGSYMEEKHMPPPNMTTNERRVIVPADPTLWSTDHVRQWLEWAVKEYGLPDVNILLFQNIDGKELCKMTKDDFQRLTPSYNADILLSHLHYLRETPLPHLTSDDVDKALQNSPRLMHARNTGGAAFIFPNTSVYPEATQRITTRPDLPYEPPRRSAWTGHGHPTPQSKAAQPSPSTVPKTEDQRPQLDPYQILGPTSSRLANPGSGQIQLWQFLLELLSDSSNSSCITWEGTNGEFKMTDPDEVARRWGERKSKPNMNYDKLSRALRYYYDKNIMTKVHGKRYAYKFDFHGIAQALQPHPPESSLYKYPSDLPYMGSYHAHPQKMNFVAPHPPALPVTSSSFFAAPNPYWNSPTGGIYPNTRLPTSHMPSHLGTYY
# How it was run: as §1
# [5] = target: ELF1 (Homo sapiens, UniProt P32519 1-619); conditions: protein: recombinant; tags: N-terminal GST; dsDNA, one strand shown
# How it was run: as §1
# [6] = target: T5, EHF (Homo sapiens, UniProt Q9NZC4 1-300); conditions: protein: recombinant; tags: N-terminal GST; dsDNA, one strand shown
# T5 sequence: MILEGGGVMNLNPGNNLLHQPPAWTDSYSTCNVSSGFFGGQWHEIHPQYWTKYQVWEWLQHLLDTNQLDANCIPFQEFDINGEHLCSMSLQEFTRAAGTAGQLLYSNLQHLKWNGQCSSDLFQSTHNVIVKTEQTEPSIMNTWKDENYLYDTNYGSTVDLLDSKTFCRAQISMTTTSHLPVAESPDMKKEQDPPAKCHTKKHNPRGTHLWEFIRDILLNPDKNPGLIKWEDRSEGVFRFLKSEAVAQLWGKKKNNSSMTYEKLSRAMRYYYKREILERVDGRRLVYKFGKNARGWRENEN
# How it was run: as §1
# [7] = target: SPI1 (Homo sapiens, UniProt P17947 1-270); conditions: protein: recombinant; tags: N-terminal GST; dsDNA, one strand shown
# How it was run: as §1
# [8] = target: T6, ELK3 (Homo sapiens, UniProt P41970 1-407); conditions: protein: recombinant; tags: N-terminal GST; dsDNA, one strand shown
# T6 sequence: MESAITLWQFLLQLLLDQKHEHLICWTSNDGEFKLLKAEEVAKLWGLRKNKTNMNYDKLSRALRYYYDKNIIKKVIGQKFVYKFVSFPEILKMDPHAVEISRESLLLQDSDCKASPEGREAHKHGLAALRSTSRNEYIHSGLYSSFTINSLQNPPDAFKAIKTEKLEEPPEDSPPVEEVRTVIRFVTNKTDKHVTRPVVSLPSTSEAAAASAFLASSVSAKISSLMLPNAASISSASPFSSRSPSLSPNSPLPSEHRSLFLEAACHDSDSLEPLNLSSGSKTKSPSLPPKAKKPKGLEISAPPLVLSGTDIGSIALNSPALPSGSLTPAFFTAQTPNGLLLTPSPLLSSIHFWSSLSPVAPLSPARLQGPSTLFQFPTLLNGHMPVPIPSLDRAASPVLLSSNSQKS
# How it was run: as §1
# [9] = target: T7, FEV (Homo sapiens, UniProt Q99581 1-238); conditions: protein: recombinant; tags: N-terminal GST; dsDNA, one strand shown
# T7 sequence: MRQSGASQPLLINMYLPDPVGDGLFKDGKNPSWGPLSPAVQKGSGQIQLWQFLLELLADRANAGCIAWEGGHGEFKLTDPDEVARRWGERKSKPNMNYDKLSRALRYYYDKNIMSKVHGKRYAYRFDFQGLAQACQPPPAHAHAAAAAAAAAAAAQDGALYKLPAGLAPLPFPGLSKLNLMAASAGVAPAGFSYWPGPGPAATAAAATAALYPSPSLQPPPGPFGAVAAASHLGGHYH
# How it was run: as §1
# [10] = target: ETV5 (Homo sapiens, UniProt P41161 1-510); conditions: protein: recombinant; tags: N-terminal GST; dsDNA, one strand shown
# How it was run: as §1
# [11] = target: HSF1 (Homo sapiens, UniProt Q00613 1-529); conditions: protein: recombinant; tags: N-terminal GST; chain copies: 3; dsDNA, one strand shown
# How it was run: as §1
# [12] = target: T8, SPIC (Homo sapiens, UniProt Q8N5J4 1-248); conditions: protein: recombinant; tags: N-terminal GST; dsDNA, one strand shown
# T8 sequence: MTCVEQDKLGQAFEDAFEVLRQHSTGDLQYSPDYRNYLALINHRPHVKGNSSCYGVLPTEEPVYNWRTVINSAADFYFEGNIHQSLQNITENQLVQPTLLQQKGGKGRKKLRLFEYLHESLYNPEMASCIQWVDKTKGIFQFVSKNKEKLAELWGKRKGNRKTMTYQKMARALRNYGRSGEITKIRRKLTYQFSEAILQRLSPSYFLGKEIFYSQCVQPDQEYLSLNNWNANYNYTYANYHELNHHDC
# How it was run: as §1
# [13] = target: ELF4 (Homo sapiens, UniProt Q99607 1-663); conditions: protein: recombinant; tags: N-terminal GST; dsDNA, one strand shown
# How it was run: as §1
# [14] = target: T9, ETV2 (Homo sapiens, UniProt O00321 1-342); conditions: protein: recombinant; tags: N-terminal GST; dsDNA, one strand shown
# T9 sequence: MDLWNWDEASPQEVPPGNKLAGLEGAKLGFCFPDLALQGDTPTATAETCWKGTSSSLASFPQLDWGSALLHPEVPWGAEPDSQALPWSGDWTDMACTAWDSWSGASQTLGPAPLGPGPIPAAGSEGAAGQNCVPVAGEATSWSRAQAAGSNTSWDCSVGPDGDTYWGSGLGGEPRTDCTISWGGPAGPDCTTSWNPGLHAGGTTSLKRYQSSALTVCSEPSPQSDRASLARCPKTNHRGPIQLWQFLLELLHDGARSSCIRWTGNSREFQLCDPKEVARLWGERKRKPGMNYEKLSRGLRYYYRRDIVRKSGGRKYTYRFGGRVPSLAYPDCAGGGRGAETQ
# How it was run: as §1
# [15] = target: CRX (Homo sapiens, UniProt O43186 1-299); conditions: protein: recombinant; tags: N-terminal GST; dsDNA, one strand shown
# How it was run: as §1
# [16] = target: ETV1 (Homo sapiens, UniProt P50549 1-477); conditions: protein: recombinant; tags: N-terminal GST; dsDNA, one strand shown
# How it was run: as §1
# [17] = target: SPIB (Homo sapiens, UniProt Q01892 1-262); conditions: protein: recombinant; tags: N-terminal GST; dsDNA, one strand shown
# How it was run: as §1
# [18] = target: T10, ELF3 (Homo sapiens, UniProt P78545 1-371); conditions: protein: recombinant; tags: N-terminal GST; dsDNA, one strand shown
# T10 sequence: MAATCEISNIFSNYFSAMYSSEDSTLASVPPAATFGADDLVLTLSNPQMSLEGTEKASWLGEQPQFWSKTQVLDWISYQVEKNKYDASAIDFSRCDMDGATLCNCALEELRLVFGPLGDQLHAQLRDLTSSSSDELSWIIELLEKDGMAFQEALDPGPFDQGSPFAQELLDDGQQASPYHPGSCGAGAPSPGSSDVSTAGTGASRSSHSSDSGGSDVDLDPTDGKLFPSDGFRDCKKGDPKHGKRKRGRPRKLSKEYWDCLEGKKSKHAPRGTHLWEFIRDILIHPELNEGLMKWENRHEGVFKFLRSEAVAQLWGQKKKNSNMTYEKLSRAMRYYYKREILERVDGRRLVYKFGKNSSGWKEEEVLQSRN
# How it was run: as §1
# Chain of ELF1 (P32519 whole entry): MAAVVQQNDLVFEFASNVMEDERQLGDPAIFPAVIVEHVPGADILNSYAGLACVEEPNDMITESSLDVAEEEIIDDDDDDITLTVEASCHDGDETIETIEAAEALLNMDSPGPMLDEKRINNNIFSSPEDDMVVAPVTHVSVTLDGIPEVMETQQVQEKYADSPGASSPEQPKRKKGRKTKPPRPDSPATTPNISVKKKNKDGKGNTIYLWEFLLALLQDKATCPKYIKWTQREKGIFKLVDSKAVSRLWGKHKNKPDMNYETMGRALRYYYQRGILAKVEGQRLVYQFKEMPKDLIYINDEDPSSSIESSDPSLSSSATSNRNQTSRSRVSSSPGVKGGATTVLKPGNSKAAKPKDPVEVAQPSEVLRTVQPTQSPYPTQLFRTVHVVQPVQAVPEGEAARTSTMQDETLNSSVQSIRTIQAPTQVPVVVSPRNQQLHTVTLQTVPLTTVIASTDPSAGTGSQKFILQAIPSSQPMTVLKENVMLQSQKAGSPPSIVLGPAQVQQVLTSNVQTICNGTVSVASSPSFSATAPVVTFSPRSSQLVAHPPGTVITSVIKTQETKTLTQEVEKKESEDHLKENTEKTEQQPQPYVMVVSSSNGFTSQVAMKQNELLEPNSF
# Chain of CRX (O43186 whole entry): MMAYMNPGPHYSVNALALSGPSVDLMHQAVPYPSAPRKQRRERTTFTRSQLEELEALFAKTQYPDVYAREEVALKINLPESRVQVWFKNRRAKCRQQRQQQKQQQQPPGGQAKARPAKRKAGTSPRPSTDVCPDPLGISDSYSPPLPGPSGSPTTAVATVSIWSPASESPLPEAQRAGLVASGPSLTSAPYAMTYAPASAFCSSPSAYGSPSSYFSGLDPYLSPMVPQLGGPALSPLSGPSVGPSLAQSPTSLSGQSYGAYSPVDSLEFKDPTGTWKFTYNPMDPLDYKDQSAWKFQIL
# Chain of ETV5 (P41161 whole entry): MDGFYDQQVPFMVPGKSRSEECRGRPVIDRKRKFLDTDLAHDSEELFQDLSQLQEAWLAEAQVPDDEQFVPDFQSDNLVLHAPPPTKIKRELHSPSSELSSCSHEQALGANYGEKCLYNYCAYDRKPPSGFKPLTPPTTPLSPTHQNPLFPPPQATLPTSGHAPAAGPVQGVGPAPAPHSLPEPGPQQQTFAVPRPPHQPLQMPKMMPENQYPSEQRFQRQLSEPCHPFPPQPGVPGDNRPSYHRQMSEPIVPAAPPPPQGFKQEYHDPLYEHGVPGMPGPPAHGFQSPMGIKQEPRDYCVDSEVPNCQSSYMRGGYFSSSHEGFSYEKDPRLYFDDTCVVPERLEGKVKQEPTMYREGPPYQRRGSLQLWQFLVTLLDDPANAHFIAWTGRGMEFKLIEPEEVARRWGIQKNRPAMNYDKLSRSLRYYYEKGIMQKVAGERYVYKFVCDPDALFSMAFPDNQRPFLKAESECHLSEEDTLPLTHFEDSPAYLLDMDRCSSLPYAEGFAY
# Chain of HSF1 (Q00613 whole entry): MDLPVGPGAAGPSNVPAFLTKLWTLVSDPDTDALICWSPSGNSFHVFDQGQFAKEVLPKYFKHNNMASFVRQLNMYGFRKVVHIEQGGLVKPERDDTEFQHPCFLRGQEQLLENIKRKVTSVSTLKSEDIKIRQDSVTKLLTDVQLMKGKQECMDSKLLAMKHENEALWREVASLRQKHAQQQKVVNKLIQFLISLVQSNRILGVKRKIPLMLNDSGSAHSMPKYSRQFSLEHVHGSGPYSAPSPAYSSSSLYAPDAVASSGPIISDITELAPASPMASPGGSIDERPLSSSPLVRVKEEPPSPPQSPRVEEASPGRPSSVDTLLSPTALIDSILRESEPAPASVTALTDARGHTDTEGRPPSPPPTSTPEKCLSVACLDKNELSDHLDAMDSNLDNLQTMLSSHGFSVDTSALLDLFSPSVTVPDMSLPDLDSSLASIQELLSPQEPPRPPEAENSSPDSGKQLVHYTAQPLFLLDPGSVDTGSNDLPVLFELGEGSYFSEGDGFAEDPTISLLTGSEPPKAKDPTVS
# Chain of ELF4 (Q99607 whole entry): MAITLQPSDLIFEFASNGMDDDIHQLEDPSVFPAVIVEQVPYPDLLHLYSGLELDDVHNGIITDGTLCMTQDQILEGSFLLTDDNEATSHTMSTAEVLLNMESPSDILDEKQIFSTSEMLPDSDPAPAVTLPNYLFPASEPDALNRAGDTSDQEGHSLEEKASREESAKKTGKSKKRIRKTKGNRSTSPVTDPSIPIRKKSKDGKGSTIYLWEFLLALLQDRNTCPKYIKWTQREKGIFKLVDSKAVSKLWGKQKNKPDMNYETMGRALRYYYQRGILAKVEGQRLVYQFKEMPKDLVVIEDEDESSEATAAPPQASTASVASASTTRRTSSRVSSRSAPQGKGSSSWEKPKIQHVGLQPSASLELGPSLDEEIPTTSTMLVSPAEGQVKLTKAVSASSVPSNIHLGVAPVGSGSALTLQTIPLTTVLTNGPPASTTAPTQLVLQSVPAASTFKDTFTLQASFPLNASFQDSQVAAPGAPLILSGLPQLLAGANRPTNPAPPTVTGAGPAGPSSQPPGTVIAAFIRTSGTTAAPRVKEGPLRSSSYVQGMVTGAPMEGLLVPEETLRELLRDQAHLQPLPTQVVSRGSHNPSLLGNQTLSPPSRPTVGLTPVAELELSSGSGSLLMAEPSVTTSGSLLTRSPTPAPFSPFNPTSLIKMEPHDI
# Chain of ETV1 (P50549 whole entry): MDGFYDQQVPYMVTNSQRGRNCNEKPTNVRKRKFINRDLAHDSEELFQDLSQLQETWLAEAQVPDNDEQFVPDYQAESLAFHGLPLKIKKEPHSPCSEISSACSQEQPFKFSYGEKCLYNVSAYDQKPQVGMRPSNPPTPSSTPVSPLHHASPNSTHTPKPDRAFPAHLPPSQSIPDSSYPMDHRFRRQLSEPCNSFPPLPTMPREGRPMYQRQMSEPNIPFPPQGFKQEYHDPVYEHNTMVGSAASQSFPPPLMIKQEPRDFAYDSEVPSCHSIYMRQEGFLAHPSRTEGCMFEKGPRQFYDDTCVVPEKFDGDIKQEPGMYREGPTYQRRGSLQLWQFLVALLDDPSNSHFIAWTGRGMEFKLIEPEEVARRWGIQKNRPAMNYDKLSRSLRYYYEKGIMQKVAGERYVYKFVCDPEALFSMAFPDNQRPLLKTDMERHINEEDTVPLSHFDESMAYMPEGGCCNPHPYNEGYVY
# Chain of SPIB (Q01892 whole entry): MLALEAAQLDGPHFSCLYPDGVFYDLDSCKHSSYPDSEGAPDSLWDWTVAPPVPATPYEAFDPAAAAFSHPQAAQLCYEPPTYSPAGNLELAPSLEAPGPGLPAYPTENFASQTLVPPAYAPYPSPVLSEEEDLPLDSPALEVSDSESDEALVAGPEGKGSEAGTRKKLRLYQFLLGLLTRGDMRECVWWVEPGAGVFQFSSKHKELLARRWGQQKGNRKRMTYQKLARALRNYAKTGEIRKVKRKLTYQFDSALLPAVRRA
sequence,measurement,setting,value
TAGCAG,binding signal,[1],"1.07 fold enrichment (6-mer frequency, TF over GST control)"
same,binding signal,[2],"1.08 fold enrichment (6-mer frequency, TF over GST control)"
same,binding signal,[3],"1.03 fold enrichment (6-mer frequency, TF over GST control)"
same,binding signal,[4],"1.11 fold enrichment (6-mer frequency, TF over GST control)"
same,binding signal,[5],"1.09 fold enrichment (6-mer frequency, TF over GST control)"
same,binding signal,[6],"1 fold enrichment (6-mer frequency, TF over GST control)"
same,binding signal,[7],"1 fold enrichment (6-mer frequency, TF over GST control)"
same,binding signal,[8],"1.19 fold enrichment (6-mer frequency, TF over GST control)"
same,binding signal,[9],"1.03 fold enrichment (6-mer frequency, TF over GST control)"
same,binding signal,[10],"1.04 fold enrichment (6-mer frequency, TF over GST control)"
same,binding signal,[11],"1.12 fold enrichment (6-mer frequency, TF over GST control)"
same,binding signal,[12],"1.04 fold enrichment (6-mer frequency, TF over GST control)"
same,binding signal,[13],"1.05 fold enrichment (6-mer frequency, TF over GST control)"
same,binding signal,[14],"1.06 fold enrichment (6-mer frequency, TF over GST control)"
same,binding signal,[15],"1.23 fold enrichment (6-mer frequency, TF over GST control)"
same,binding signal,[16],"1.02 fold enrichment (6-mer frequency, TF over GST control)"
AGACTT,binding signal,[1],"1.09 fold enrichment (6-mer frequency, TF over GST control)"
same,binding signal,[2],"1.04 fold enrichment (6-mer frequency, TF over GST control)"
same,binding signal,[3],"1.03 fold enrichment (6-mer frequency, TF over GST control)"
same,binding signal,[4],"1.09 fold enrichment (6-mer frequency, TF over GST control)"
same,binding signal,[5],"1.01 fold enrichment (6-mer frequency, TF over GST control)"
same,binding signal,[6],"1.08 fold enrichment (6-mer frequency, TF over GST control)"
same,binding signal,[7],"1.09 fold enrichment (6-mer frequency, TF over GST control)"
same,binding signal,[17],"1.04 fold enrichment (6-mer frequency, TF over GST control)"
same,binding signal,[9],"1.05 fold enrichment (6-mer frequency, TF over GST control)"
same,binding signal,[10],"1.05 fold enrichment (6-mer frequency, TF over GST control)"
same,binding signal,[11],"1.15 fold enrichment (6-mer frequency, TF over GST control)"
same,binding signal,[12],"1.08 fold enrichment (6-mer frequency, TF over GST control)"
same,binding signal,[13],"1.02 fold enrichment (6-mer frequency, TF over GST control)"
same,binding signal,[18],"1.13 fold enrichment (6-mer frequency, TF over GST control)"
same,binding signal,[15],"1.24 fold enrichment (6-mer frequency, TF over GST control)"
